± gives the standard deviation of the averaged measurements. Over roughly 25,000 sequences, “ln(normalized median fluorescence intensity)” has its median near 10; the highest 2% begin near 12. The list comes from a sample in which the highest values are over-represented; it also holds similar and randomly drawn sequences.
Test system: PfAP2-G AP2 domain (GST-tagged)
Assay: gcPBM binding intensity (ln(normalized median fluorescence intensity)); higher = stronger DNA binding
In short: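 Binding intensity values are the highest Masliner-normalised natural-log median intensity among replicate spots of either probe orientation. The binding step lasted 1 h in 1× PBS with 1% milk, 0.2 mg/ml BSA, 0.5% salmon testes DNA and 0.03% Triton X-100, using GST-tagged P. falciparum DNA-binding domains expressed in E. coli on an Agilent 4 × 180k array of primer-extended double-stranded 36-bp intergenic genomic probes plus negative controls. Alexa488 anti-GST antibody and a 488 nm scan detected bound protein.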

Sequence	gcPBM binding intensity (ln)
ATAGAACAGAAAAGGCGTACAATAATATGTAAACAA [XGTACX_site2828]	11.8 ± 1.1
AATGTGCCCACGCGTACACACAAAAAAAGAAAAAAA [CACACA_site2003]	11.7 ± 1.1
TCTTAAAATCGGAAATGAAATAAAGTTTACAATATG [TGCATGCA_negctrl_site553]	9.87 ± 0.071
TACATTGTATACATATGTACACATATATATATATAT [XGTACX_site6174]	11.5 ± 0.71
CTTATACATAAATTTTGTACACACAAAAAAAAAAAA [XGTACX_site2665]	11.2 ± 1.1
TTTTTTTTTTTTTAATGTACCCATGGGCACATAGGT [XGTACX_site486]	11.4 ± 1
GATAAAATATGTTGCCGTACATATTCATATACTTAA [XGTACX_site4776]	11 ± 0.62
TTTGAACTTTTATATACACACATTATTATAGTATAG [CACACA_site6851]	10.04 ± 0.071
AAAAAAAAAAAATGTGCACACGCGTACACCCAAAAA [CACACA_site8614]	11.7 ± 0.77
ATTTATATTTAATATACACACATTATTTTTTTATAT [CACACA_site574]	9.955 ± 0.021
TTTTTTTTAAGAGATAGTACATAAATATTATAATAT [XGTACX_site4685]	11.1 ± 0.86
ATACATACATATATATGTACTTATATTTTACACATT [XGTACX_site1688]	11.2 ± 0.75
AGTAGATATAAAAGGAGTACACATATATATATAAAT [XGTACX_site4375]	11.6 ± 1
TTATTTTATAATAAAAGTACACAAAAAAAAAAAAAA [XGTACX_site7668]	11.4 ± 1.1
AAAATTAAAATACGTACACACCTTATCTTTTTGGCT [CACACA_site4311]	11.7 ± 1.1
TTCTGTGTGTATTGGCGTACAATTATTTTGCCTACA [XGTACX_site205]	11.7 ± 0.83
ATACATATACACATATGTACATATGAAAAGAAAAAT [XGTACX_site6445]	11.1 ± 0.64
AAATAGTTAAAAAGGCGTACACATAAATAAATAAAT [XGTACX_site2096]	11.7 ± 0.81
TGAAAATAATTATAGGTGCATAAACATACGGATCTT	10.21 ± 0.021

Sequence	gcPBM binding intensity (ln)
AAGTACATACATAAAACACACACATATATATATATA [CACACA_site8541]	10.5 ± 0.35
TGTAGAGCGCAAAGTAGTACTACAAATTATGGAGGG [XGTACX_site3022]	11.8 ± 1
AACACGCACAGACACACACACAAAAATGATTAAAAA [CACACA_site7195]	10.6 ± 0.67
AGTAATAAATTTTATACATGCATAAAAAAAAAAAAA [TGCATGCA_site661]	9.72 ± 0.27
TTCATTCAAATCCAAGCATGCTTTATTAAAAAATTA [TGCATGCA_site567]	9.84 ± 0.26
AAAAAAAAAAAAACTACACACATACAAATATTTATA [CACACA_site5430]	9.875 ± 0.035
TTTTGATCATCCAAAATATCTTCATCTGAACTACTA [CACACA_negctrl_site939]	9.84 ± 0.042
ACTTGACACGGACACACACACATATATAAAAAAAAA [CACACA_site4576]	11.2 ± 0.91
TTTATATGTATTAAGTGTACACATATAATGTGTTTG [XGTACX_site6629]	11.5 ± 0.86
AATAATTTTTAAATATAAACATTTTTTTTTTTTTTT [GTGCAC_negctrl_site532]	9.72 ± 0.057
TATACACATATATACACACACATATATAAATAAATA [CACACA_site7579]	10 ± 0.23
ATAAACAGATAAAAGGGTACACACATATATACATGT [XGTACX_site452]	11.4 ± 0.84
GAAATATTTGTAAAAACATGCATGGTACTTTTAAAA [TGCATGCA_site6]	11 ± 0.7
GACATTTCTTGGGATACATGCATGTCCCAGAACAAA [TGCATGCA_site271]	10.6 ± 0.4
TTATATACATAAAAATGTACTTTTTATAAAATATAT [XGTACX_site8281]	11.2 ± 1
TATGATTCATAATAGTGTACGTAAAAATTGACTAGA [XGTACX_site5376]	11.7 ± 1
TTATGTATAAACACACGTACACACACTAAGTATATC [XGTACX_site3254]	11.5 ± 1
AATGAAATAAAATAAAGTACATATATGTAAAAGTAG [XGTACX_site5650]	11.4 ± 0.79
CTCAATATATTTGATTTACACACTTACAATGTATAT [CACACA_site8982]	10.04 ± 0.078

Sequence	gcPBM binding intensity (ln)
TATACAATATAAAATACACACGCACCCAAAAAAAAA [CACACA_site9174]	10.6 ± 0.4
TTATGATATATTTGTTGTACGCTTTTTTTATGAACT [XGTACX_site573]	11.8 ± 1.1
ATAATTAACAAATACACACACACACGCCCACAAAAA [CACACA_site6389]	10.9 ± 0.54
TATATATTATACACGTGTACACATTATAACAATATA [XGTACX_site7799]	11.7 ± 0.77
TATATTAATATGAAAAGTACACATTCTATATATATA [XGTACX_site929]	11.4 ± 0.91
TCATTCATATGTTACACACACACACGCACATAAAAA [CACACA_site7514]	10.5 ± 0.35
AAAAAAAAAACAAATACACACGCACCCAAAAAAAAA [CACACA_site8166]	10.5 ± 0.26
AAAAGAATTTGAAGTCGTACAATATCTATTATATGA [XGTACX_site8275]	11.2 ± 0.78
TTTTTATAAAAATGAACACACACATATATATATATA [CACACA_site9160]	10.2 ± 0.49
TAATGGTGTTCATGTGGTACACTTTATAAATTGGCA [XGTACX_site729]	11.7 ± 1.1
ATTTTAAATATTTGTGGTACCCCTTTTTTGTAACAA [XGTACX_site5590]	11.8 ± 1.1
TGTAAATATAAATGTAATAAATATGTAAAAATAAAT [XGTACX_negctrl_site171]	9.79 ± 0.13
TTAAAATTATAATACGTACACACCTTATCTTTTTGG [CACACA_site278]	11.5 ± 0.86
AATAAAAATAGGAAATGTACACATATATATATATAT [XGTACX_site1853]	11.2 ± 0.59
TACATAATAATAAGGCGTACATAAAAATTAAAAATT [XGTACX_site8769]	11.4 ± 1
TTATACGAAGTACGTACACACACTTATATGTTACTA [CACACA_site4019]	11.6 ± 0.94
TATAAATTTTTATTTACATGCAGTTATTATTTCCAT [TGCATGCA_site41]	10 ± 0.18
AATTTGAAATAAAGTAGTACAGTATATAAAAATATA [XGTACX_site128]	11.8 ± 1.1
TATATTTTATATTGGTGTACAATTTTTTTTTTTTTT [XGTACX_site4291]	11.4 ± 0.91

— the supplement of paper PMC11417369
